TDP1 cell noCPT: qHTS for Inhibitors of human tyrosyl-DNA phosphodiesterase 1 (TDP1): qHTS in cells in absence of CPT. Potency, µM (titrated, usually from 46.2 µM), for the others: at the top dose activity change, negative = growth inhibition, most hits filed as inhibitors. actives 15% (n = 420,000). DT40 Tdp1-/- hTDP1 cells, no CPT, ATP luminescence, 48 h. AID 686978, 2013; also: potency is read from the fitted curve at half-maximal effect; nearly all actives have a fitted effect of over 55% in size
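Stably hTDP1-transfected Tdp1-null chicken DT40 cells were treated with library compounds minus camptothecin and grown for at least 48 hr at 37 °C, after which cellular ATP was quantified by luminescence.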
IL1B secr inh: qHTS for Inhibitors of Inflammasome Signaling: IL-1-beta AlphaLISA Primary Screen | THP-1 LPS/ATP IL-1B secretion, AlphaLISA, 16 h; hits give low values | activity change, % at 57.5 µM | actives 4.7% (n = 360,000); in the data active = activity change below about -50%; inconclusive = mostly about -30% to -49%
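Secreted IL-1B measured by AlphaLISA bead assay after 16 h compound exposure of THP-1 cells; compounds (final up to 57.5 uM) added 1 h before LPS (250 ng/mL) and ATP (1.25 mM) stimulation; lower signal means less secretion.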
ELG1 DNA repair: qHTS screen for small molecules that inhibit ELG1-dependent DNA repair in human embryonic kidney (HEK293T) cells expressing luciferase-tagged ELG1. AID 504467, 2011. Potency, µM (titrated, usually from 46.1 µM), without a hit: top-dose activity change, negative = inhibition, most hits filed as inhibitors. HEK293T ELG1-luciferase reporter, luminescence, 16 h; DNA damage induced by 5-fluorouridine. actives 2.3% (n = 330,000); also: potency is read from the fitted curve at half-maximal effect; nearly all actives have a fitted effect of over 55% in size
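Cells (2,000 per well) received 5-fluorouridine plus test compound or DMSO and were incubated 16 hr at 37 °C, 5% CO2. Luciferase activity was read by luminescence 30 min after ONE-Glo addition; signal suppression marked inhibition of damage-induced ELG1 function.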
TDP1 cell CPT: qHTS for Inhibitors of human tyrosyl-DNA phosphodiesterase 1 (TDP1): qHTS in cells in presence of CPT | chicken DT40 Tdp1-/-;hTDP1 cells + 20 nM CPT, ATP luminescence, 48 h | actives 12% (n = 420,000) | Potency, µM (top dose mostly 46.2 µM), inactives show at the highest dose activity change, negative = growth inhibition, hits mostly inhibitors; also: potency is read from the fitted curve at half-maximal effect; nearly all actives have a fitted effect of over 55% in size
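Chicken DT40 Tdp1-/- cells complemented with human TDP1, 400 cells/well, exposed to compounds plus 20 nM camptothecin for at least 48 h at 37 C; viability read as ATP content by CellTiter-Glo luminescence.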
HT1080NT lethal: qHTS for induction of synthetic lethality in tumor cells producing 2HG: qHTS for the HT-1080-NT fibrosarcoma cell line | HT-1080-NT fibrosarcoma viability, CellTiter-Glo ATP luminescence, 48 h | Potency, µM (series often up to 46.1 µM), for the others: at the highest dose activity, negative = less viability, most hits filed as cytotoxic | actives 1.6% (n = 360,000) | AID 686970, 2013;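 also: NT is the 2HG producing partner of a matched IDH1 knockdown line; potency is read from the fitted curve at half-maximal effect; 0% = DMSO-treated cells and -100% = media-only wells without cells; nearly all actives have a fitted effect of over 55% in size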
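HT-1080-NT; 750 cells/well; 5% FBS RPMI; 48 h compound, 37 degrees C; CellTiter-Glo luminescence; curve fitting and curve-class assignment.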
HT1080 IDH1KD tx: qHTS for induction of synthetic lethality in tumor cells producing 2HG: qHTS for the HT-1080-IDH1KD cell line; HT-1080 IDH1 knockdown viability, ATP luminescence, 48 h; Potency, µM (titrated, usually from 46.1 µM), inactives show at the highest dose activity, negative = toxicity, hits mostly cytotoxic; actives 2% (n = 360,000); AID 686971, 2013;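 also: potency is read from the fitted curve at half-maximal effect; 0% = DMSO wells and -100% = cell-free medium wells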
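Luminescent ATP read-out (CellTiter-Glo, 10 min at room temperature) after 48 h compound exposure at 37 °C gave viability of IDH1-knockdown HT-1080 cells. Activity was normalised to DMSO and cell-free wells, then fitted as concentration-response curves.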
Starred values were filed as active, the others as inactive; ? = inconclusive; / = not tested or not shown. Only some compounds are listed: those with a hit (about 19% of all), similar ones and a draw of the others. Unless noted, calls follow the shape of the dose curve; as a rule, active = well fitted curve in the direction sought with a large enough effect; inconclusive = small, poorly fitted or top-dose-only effect, or another doubt; inactive = no such curve, though single readings can be large; an effect the other way counts as inactive or inconclusive. Unless noted, % is scaled to controls: 0 for no effect and ±100 for the full control effect.

SMILES	TDP1 cell noCPT	IL1B secr inh	ELG1 DNA repair	TDP1 cell CPT	HT1080NT lethal	HT1080 IDH1KD tx
Cc1cc(C)c(NC(=O)c2cc(C(=O)O)ccc2C(=O)O)c([N+](=O)[O-])c1	-19.8%	9.6	-25.9%	0.7%	3.5%	21.5%
COc1cccc(N2CCN(C(=O)c3ccc(CS(=O)c4ccc(C)cc4)o3)CC2)c1 (stereo not given)	0.517µM*	31.3	9.6%	0.581µM*	0.206µM*	0.291µM*
COc1ccc(Cl)cc1-c1cc(C(=O)NCc2cccc(C(F)(F)F)c2)[nH]n1	?	-6.6	/	7.31µM*	?	?
CCc1ccc(OCC(=O)Nc2ccc(Cl)c(-c3nc4cc(C)cc(C)c4o3)c2)cc1	?	/	/	-24.7%	/	/
CS(=O)(=O)Nc1cccc(-c2cncnc2NCc2cccs2)c1	-20.7%	/	/	-6.2%	/	/
CC(=O)Nc1cccc(-c2ccnc3c2CC(C(=O)Nc2ccc(F)c(Cl)c2)O3)c1 (stereo not given)	18.4µM*	-18.5	/	18.4µM*	?	?
CCc1nc2c(OCc3cccc(Cl)c3)cccn2c1N(C)C(=O)c1ccco1	?	-13.5	/	?	7.4%	0.4%
O=C(N=C1SC2CS(=O)(=O)CC2N1c1cccc(Cl)c1Cl)C1CC1 (stereo not given)	-3.1%	50.3	13.3%	-1.3%	0.9%	-1.8%
CSCCC(NC(=O)COc1ccccc1)C(=O)OCC(=O)c1ccccc1 (stereo not given)	-27.0%	-16.7	15.9%	0.5%	3.1%	8.8%
Cc1ccc(N(C)S(=O)(=O)c2ccc3c(c2)NC(=O)C(C)S3)cc1 (stereo not given)	-13.7%	26.9	?	-22.9%	?	-25.0%
CCc1ccc(CNC(=O)C(CC)n2nc(C)c3c(C)n(-c4ccccc4)nc3c2=O)cc1 (stereo not given)	16.4µM*	/	/	23.1µM*	/	/
CSc1nc(N)nc2c1ncn2C1OC(CO)C(O)C1O (stereo not given)	-18.0%	9.3	/	-11.2%	2.2%	-6.1%
COc1ccc(-c2ccc(SCC(=O)N3c4ccccc4CC3C)nn2)cc1OC (stereo not given)	?	-17.6	16.4µM*	?	6.5%	1.7%
CCCn1c(O)c(N=NC(=O)c2ccco2)c2ccccc21	11.6µM*	-8.3	?	13µM*	20.2%	15.1%
Cc1ccc(-c2nc(SCCOc3ccccc3C)n3[nH]c(=O)cc3n2)cc1	25.9µM*	/	/	23.1µM*	/	/
Cc1[nH]c2ccccc2c1C(=O)CN1C(=O)NC2(CC(C)CC(C)(C)C2)C1=O (stereo not given)	?	-20.8	?	14.6µM*	-12.6%	-16.2%
CC(C)Oc1cccc(C(=O)C2CCCN(Cc3cnc(N4CCCC4)s3)C2)c1 (stereo not given)	?	?	?	?	-24.2%	-21.3%
Nc1nnc(SCC(=O)Nc2sc3c(c2C(=O)c2ccccc2)CCCC3)s1	16.4µM*	-2.5	-13.3%	?	-2.4%	-22.2%
CC1=C(C(=O)Nc2ccc(C)cc2C)C(c2ccccc2F)n2nc(SCC(=O)c3ccc(C)cc3)nc2N1 (stereo not given)	14.6µM*	/	/	18.4µM*	/	/
COc1ccc(CNC(=O)C2CCCN(S(=O)(=O)c3cccc4nsnc34)C2)cc1 (stereo not given)	23.1µM*	-15.7	-1.9%	-11.2%	8.3%	1.2%
O=c1[nH]c(Nc2ccc3c(c2)OCCO3)nnc1Cc1ccccc1	?	35.1	-5.5%	-29.6%	13.6%	19.8%
Cc1c(CCC(=O)NCCCN2CCCC2=O)c(=O)oc2c(C)c(O)ccc12	2.2%	-21.4	11.8%	-1.2%	14.5%	6.9%
O=C(NCc1ccccc1)c1ccc(Cl)cc1	3.2%	6.8	6.2%	2.7%	12.3%	4.7%
CCOC(=O)N1CCN(Cc2nc3cc(NC(C)=O)ccc3n2CC)CC1	-1.5%	-12.3	3.2%	-8.5%	-0.1%	0.9%
S=C(NCCCN1CCOCC1)Nc1cccc(-c2nnc3n2CCCCC3)c1	-0.5%	-3.1	11.8%	10.3%	17.0%	9.7%
SMILES	TDP1 cell noCPT	IL1B secr inh	ELG1 DNA repair	TDP1 cell CPT	HT1080NT lethal	HT1080 IDH1KD tx
Cc1c(C(=O)NCCc2ccc(Cl)cc2)sc2nc3n(c(=O)c12)CCCC3	18.4µM*	/	/	?	/	/
Cc1ccc(NC(=O)COc2ccccc2)cc1Cl	-28.8%	-50.8*	18.3%	29.6%	21.2%	13.5%
CCn1cc(C2=NC(c3ccccc3)CO2)c2ccccc21 (stereo not given)	-17.9%	-24.2	14.5%	?	-2.8%	-3.8%
COc1ccc(-c2cccc(C3CC=CC4C3C(=O)N(Cc3ccccc3)C4c3ccc(C(F)(F)F)cc3)c2)cc1 (stereo not given)	14.6µM*	48.4	?	?	-2.9%	-14.5%
CSc1nc(-c2ccc(Cl)cc2)nc(N)c1C#N	-0.2%	32.3	0.0%	-2.1%	?	-7.0%
O=C(Nc1ccc(N2CCCC2)cc1)c1cc([N+](=O)[O-])ccc1N1CCOCC1	23.1µM*	-12.6	?	?	-27.5%	?
COc1ccc2c(C)c(CC(=O)NCCc3ccc(Cl)cc3)c(=O)oc2c1C	-1.0%	/	/	-0.9%	/	/
CCc1cccc(C)c1NC(=O)Cn1ccn(Cc2ccc(Cl)cc2)c(=O)c1=O	-20.6%	/	/	-11.3%	/	/
COc1ccccc1NC(=O)CC(c1ccc(OC(C)C)cc1)c1ccccc1OC (stereo not given)	20.6µM*	10.4	8.2µM*	16.4µM*	10.0%	6.7%

High-throughput results deposited in PubChem BioAssay by National Center for Advancing Translational Sciences (NCATS).
